Where “and” joins values, the source holds several entries; their conditions need not be identical. Equal values may be shown once. Records with an inconclusive call do not appear. Calls of active or inactive are those of the source. Unless noted, calls follow the shape of the full dose curve.
Assays:
[1] = qHTS for Inhibitors of the Functional Ribonucleoprotein Complex (vRNP) of Lassa (LASV) Arenavirus: LASV Primary Screen - GLuc reporter signal (AID 1347082; calls by dose curve; tested in HEK293 reporter line; also: nearly all actives have a fitted effect of over 60% in size; also: potency is read from the fitted curve at half-maximal effect)
[2] = qHTS for Inhibitors of the Functional Ribonucleoprotein Complex (vRNP) of Lassa (LASV) Arenavirus: Viability assay - alamar blue signal for LASV Primary Screen (AID 1347083; calls by dose curve; tested in HEK293 reporter line; also: nearly all actives have a fitted effect of over 80% in size; also: potency is read from the fitted curve at half-maximal effect)
[3] = biological target: Nucleoprotein (Lymphocytic choriomeningitis virus (strain Armstrong)) (UniProt P09992); test: qHTS for Inhibitors of the Functional Ribonucleoprotein Complex (vRNP) of Lymphocytic Choriomeningitis Arenaviruses (LCMV): LCMV Primary Screen - GLuc reporter signal (AID 1347086); also: nearly all actives have a fitted effect of over 70% in size; also: potency is read from the fitted curve at half-maximal effect
[4] = Confirmatory qHTS for activators (rescue) of SARS-CoV-2 Cytopathic Effect (CPE) (AID 1508606); also: potency is read from the fitted curve at half-maximal effect; nearly all actives have a fitted effect of over 70% in size
[5] = Cytotoxicity counterscreen for inhibitors of SARS-CoV-2 cell entry (AID 1645845); also: nearly all actives have a fitted effect of over 50% in size; also: potency is read from the fitted curve at half-maximal effect
In short: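 Counterscreen run in the same HEK293-ACE2 line as the pseudotyped-particle entry assay, without particles. Viability after 48 h at 37 C was read as ATP luminescence, scaled between cell-containing and cell-free wells.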

[6] = Primary qHTS to identify inhibitors of SARS-CoV-2 cell entry (AID 1645846); details: activity change, negative = inhibition: at 57.1 µM (top of the series) unless noted; also: nearly all actives have a fitted effect of over 45% in size
In short: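 Luminescence readout (Bright-Glo luciferase) 48 h after pseudoparticle addition. HEK293-ACE2 cells, 1500/well; compound pre-incubation 1 h; Normalized to spike PP and bald PP.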

[7] = biological target: Cytochrome P450 1A2 (Homo sapiens) (UniProt P05177); test: p450-cyp1a2 (AID 410); also: potency is read from the fitted curve at half-maximal effect
In short: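 Read-out is luminescence from luciferin produced by CYP1A2 demethylation of Luciferin-ME (100uM, at Km). Detection reagent stopped the 60 min NADPH-dependent reaction; signals were normalized to 57 uM furafylline.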

[8] = biological target: Glucocorticoid receptor (Homo sapiens) (UniProt P04150); test: GR-EFC Redistribution (AID 451); details: CHO-K1 GR-EFC translocation, beta-gal luminescence, 2 h; also: potency is read from the fitted curve at half-maximal effect
In short: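 CHO-K1 cells expressing nuclear EA and GR-ED fragments of b-gal; compounds titrated up to 46 uM final, 2 h at 37 C. GR nuclear translocation read as complemented b-gal luminescence after 1 h RT detection.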

[9] = biological target: Mitogen-activated protein kinase 10 (Mus musculus) (UniProt Q61831); test: JNK3 AlphaScreen Assay (AID 530; active = well fitted curve in either direction with a large enough effect, not every such curve was filed as active;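 also: kinase came from lysate of stimulated human HepG2 cells; signal reports phosphorylation of biotinylated GST-cJun 1-79 at Ser73 with 10 µM ATP; % is scaled to controls: 0 for no effect and ±100 for the full control effect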)
In short: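 HepG2 lysate (IL-1b/TNFa pre-activated) + biotin-GST-cJun 1-79 + anti-pSer73 cJun; cpd titration, 15 min RT; ATP 10 uM start; Tris pH 7.6, MgCl2, DTT, vanadate; beads in EDTA buffer; AlphaScreen.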

[10] = biological target: 3',5'-cyclic-AMP phosphodiesterase 4B (Homo sapiens) (UniProt Q07343); test: qHTS Assay for Inhibitors of PDE-IV (AID 607; active = well fitted activation curve with a large enough effect in the main read-out, with a control signal flat, not every such curve was filed as active; also: % of control where 0% means no effect)
In short: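 ACTOne HEK293 cells carry a modified cAMP-gated CNG channel and express endogenous PDE4; plated 1000 cells/well, compounds up to 22.9 uM final. Membrane-potential dye fluorescence (ex 535/em 590) was read; parental cells received 10 uM forskolin + 100 uM RO 20-1724.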

[11] = biological target: Cytochrome P450 2C9 (Homo sapiens) (UniProt P11712); test: qHTS Assay for Inhibitors and Substrates of Cytochrome P450 2C9 (AID 883; active = well fitted curve in the direction sought with a large enough effect; an effect the other way counts as inactive or inconclusive; also: % is scaled to controls: 0 for no effect and ±100 for the full control effect; nearly all actives have a fitted effect of over 60% in size)
In short: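 10nM CYP2C9 + 100uM Luciferin-H (=KM), 25mM KPO4; cpd 10 min 37C; NADPH regen, 60 min 37C; stop/detect with P450 Glo-Buffer 20 min; luminescence. Norm. to 57uM sulphaphenazole as full inhibition.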

[12] = biological target: Cytochrome P450 3A4 (Homo sapiens) (UniProt P08684); test: qHTS Assay for Activators of Cytochrome P450 3A4 (AID 885; active = well fitted curve in the direction sought with a large enough effect; an effect the other way counts as inactive or inconclusive; also: nearly all actives have a fitted effect of over 65% in size)
In short: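 CYP3A4 activity: Luciferin-PPXE O-dealkylation, 25uM substrate, 200mM KPO4, RT throughout. Read-out is luciferase luminescence; higher values reflect activation.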

[13] = biological target: Cytochrome P450 2D6 (Homo sapiens) (UniProt P10635); test: qHTS Assay for Inhibitors and Substrates of Cytochrome P450 2D6 (AID 891; active = well fitted curve in the direction sought with a large enough effect; an effect the other way counts as inactive or inconclusive;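 also: luciferin methyl ether substrate demethylated by CYP2D6 with NADPH regeneration; % is scaled to controls: 0 for no effect and ±100 for the full control effect; nearly all actives have a fitted effect of over 60% in size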)
In short: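 Luminescent read-out of luciferin formed by 5 nM human CYP2D6 demethylating 30 uM Luciferin-ME EGE (Km level) over 60 min at room temperature after NADPH regeneration addition. Data normalized to full inhibition by 1.43 uM quinidine.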

[14] = biological target: Cytochrome P450 2C19 (Homo sapiens) (UniProt P33261); test: qHTS Assay for Inhibitors and Substrates of Cytochrome P450 2C19 (AID 899; active = well fitted curve in the direction sought with a large enough effect; an effect the other way counts as inactive or inconclusive; also: % is scaled to controls: 0 for no effect and ±100 for the full control effect; nearly all actives have a fitted effect of over 60% in size)
In short: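 Luminescent read-out of luciferin formed from Luciferin-H EGE (10uM, equal to KM). Enzyme 5nM in 50mM KPO4; compound added, 10 min at 37C, then NADPH regenerating system for 60 min at 37C. Full inhibition defined by 57uM ketoconazole.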

[15] = Confirmation and Secondary Assay for Modulators of Hemoglobin Beta Chain Splicing at IVS2 654 locus (AID 910; active = well fitted curve in the direction sought with a large enough effect; an effect the other way counts as inactive or inconclusive;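 also: HeLa cells stably carrying EGFP split by mutant beta-globin IVS2-654 intron; % of control where 0% means no effect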)
In short: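 HeLa cells stably expressing EGFP interrupted by β-globin IVS2-654 intron, seeded overnight in Opti-MEM/2% FCS, then treated 2 days at 37 °C. Restored splicing read as total peak GFP intensity per well by laser scanning cytometry (488 nm excitation, 500–520 nm emission); 500 nM antisense PNA as control.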

[16] = Confirmation and Secondary Assay for Modulators of Hemoglobin Beta Chain Splicing at IVS2 705 locus (AID 930; active = well fitted curve in the direction sought with a large enough effect; an effect the other way counts as inactive or inconclusive;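 also: HeLa cells stably expressing the EGFP-705 splicing reporter; GFP fluorescence per well restored by corrected splicing of the IVS2-705 intron in EGFP; % of control where 0% means no effect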)
In short: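 HeLa EGFP-705 reporter; 500 cells/well, o/n 37C 5% CO2; cpd 2 d; 488 ex/500-520 em laser scan; total peak GFP intensity/well. Ref: 500 nM […] antisense PNA.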

[17] = biological target: DNA dC->dU-editing enzyme APOBEC-3G (Homo sapiens) (UniProt Q9HC16); test: qHTS for inhibitors of Vif-A3G interactions: Validation (AID 588379; active = well fitted curve in the direction sought with a large enough effect; an effect the other way counts as inactive or inconclusive; also: 0% is about no effect)
In short: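 Yellow fluorescence (Ex 488, Em 500-530) of Vif-coexpressing HeLa A3G-eYFP cells, scanned by Acumen cytometer, reports blocked A3G degradation. Cells plated at 700/well overnight at 37 deg C before compound addition, then a further overnight compound incubation at 37 deg C.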

[18] = system: Zika virus NS2B-NS3 protease; test: Primary screen GU AMC qHTS for Zika virus inhibitors (AID 1347154; active = well fitted curve in the direction sought with a large enough effect; an effect the other way counts as inactive or inconclusive;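 also: 0% = no-inhibitor control and -100% = no-enzyme control; nearly all actives have a fitted effect of over 70% in size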)
In short: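 Unlinked Zika NS2B hydrophilic domain–NS3 protease complex at 25 nM in 10 mM Tris-HCl pH 8.0, 0.01% Tween 20, with an AMC peptide substrate. Fluorescence change (340/450 nm) over 15 min at room temperature, normalized to controls, fitted to 4-parameter Hill.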

[19] = Primary qHTS for small molecule stabilizers of the endoplasmic reticulum resident proteome: Secreted ER Calcium Modulated Protein (SERCaMP) assay (AID 1508630; active = well fitted curve in the direction sought with a large enough effect; an effect the other way counts as inactive or inconclusive; also: % is scaled to controls: 0 for no effect and ±100 for the full control effect)
In short: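 The SH-SY5Y reporter protocol was run at 3 concentrations up to 38.3 uM (primary) or 11 concentrations (follow-up): 16 h compound, 100 nM thapsigargin for 4 h, then extracellular luciferase luminescence.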

[20] = biological target: Alpha-galactosidase (Coffea arabica) (UniProt Q42656); test: Counterscreen for Glucocerebrosidase Inhibitors: qHTS Assay for Coffee Bean alpha-Galactosidase at pH 4.5 (AID 957; active = well fitted curve in the direction sought with a large enough effect; an effect the other way counts as inactive or inconclusive;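 also: plate controls were enzyme alone for no effect and no enzyme for full effect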)
In short: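 Quantitative HTS of compounds (0.7 nM to 77 uM) against coffee bean alpha-galactosidase at pH 4.5, measuring 4-methylumbelliferone fluorescence released from 80 uM substrate.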

[21] = biological target: Alpha-galactosidase (Coffea arabica) (UniProt Q42656); test: Counterscreen for Glucocerebrosidase Inhibitors: qHTS Assay for Coffee Bean alpha-Galactosidase at pH 5.9 (AID 998; active = well fitted curve in the direction sought with a large enough effect; an effect the other way counts as inactive or inconclusive;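 also: plate controls were uninhibited enzyme for no effect and no-enzyme basal signal for full effect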)
In short: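 Enzyme 2 nM + cpd (0.7 nM–77 uM titration) + 4-MU-alpha-Gal 80 uM, pH 5.9 citrate/Tween-20, RT 20 min, NaOH/glycine stop pH 10, fluor 365/440. Normalized to no-enzyme and full-activity controls; Hill-fit AC50.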

[22] = qHTS for Inhibitors of the Functional Ribonucleoprotein Complex (vRNP) of Lymphocytic Choriomeningitis Arenaviruses (LCMV): Viability assay - alamar blue signal for LCMV Primary Screen (AID 1347085; calls by dose curve; tested in HEK293 reporter line; also: potency is read from the fitted curve at half-maximal effect; nearly all actives have a fitted effect of over 80% in size)
[23] = Primary qHTS for inhibitors of SARS-S pseudo-typed particle cell entry (AID 1479145); also: % is scaled to controls: 0 for no effect and ±100 for the full control effect; nearly all actives have a fitted effect of over 45% in size
[24] = Primary qHTS for Huh7 cytotoxicity: counterscreen for inhibitors of MERS-S pseudotyped particle cell entry (AID 1479147); details: outcome: dose series up to 57.1 µM unless noted; also: % is scaled to controls: 0 for no effect and ±100 for the full control effect
[25] = Primary qHTS for inhibitors of MERS-S pseudo-typed particle cell entry (AID 1479149)
[26] = Primary qHTS for Vero E6 cytotoxicity: counterscreen for inhibitors of SARS-S pseudo-typed particle cell entry (AID 1479150); details: outcome: dose series up to 57.1 µM unless noted; also: % is scaled to controls: 0 for no effect and ±100 for the full control effect

Sequence of Nucleoprotein (Lymphocytic choriomeningitis virus (strain Armstrong)) (P09992 whole entry, looked up): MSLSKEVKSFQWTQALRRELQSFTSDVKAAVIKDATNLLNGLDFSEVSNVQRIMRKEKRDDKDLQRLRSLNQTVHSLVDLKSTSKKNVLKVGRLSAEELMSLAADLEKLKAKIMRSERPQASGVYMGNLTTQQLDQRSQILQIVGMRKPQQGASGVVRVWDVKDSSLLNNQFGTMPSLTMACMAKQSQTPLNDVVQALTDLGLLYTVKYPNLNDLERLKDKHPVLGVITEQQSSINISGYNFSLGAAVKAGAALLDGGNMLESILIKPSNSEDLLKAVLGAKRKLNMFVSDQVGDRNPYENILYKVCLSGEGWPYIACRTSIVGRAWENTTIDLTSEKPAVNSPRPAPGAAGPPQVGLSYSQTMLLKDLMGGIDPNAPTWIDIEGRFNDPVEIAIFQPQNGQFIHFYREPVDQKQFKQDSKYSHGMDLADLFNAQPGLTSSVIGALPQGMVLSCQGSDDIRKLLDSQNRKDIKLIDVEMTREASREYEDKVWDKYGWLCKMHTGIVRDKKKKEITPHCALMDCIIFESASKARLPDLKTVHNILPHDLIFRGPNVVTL
Sequence of Cytochrome P450 3A4 (Homo sapiens) (P08684 whole entry, looked up): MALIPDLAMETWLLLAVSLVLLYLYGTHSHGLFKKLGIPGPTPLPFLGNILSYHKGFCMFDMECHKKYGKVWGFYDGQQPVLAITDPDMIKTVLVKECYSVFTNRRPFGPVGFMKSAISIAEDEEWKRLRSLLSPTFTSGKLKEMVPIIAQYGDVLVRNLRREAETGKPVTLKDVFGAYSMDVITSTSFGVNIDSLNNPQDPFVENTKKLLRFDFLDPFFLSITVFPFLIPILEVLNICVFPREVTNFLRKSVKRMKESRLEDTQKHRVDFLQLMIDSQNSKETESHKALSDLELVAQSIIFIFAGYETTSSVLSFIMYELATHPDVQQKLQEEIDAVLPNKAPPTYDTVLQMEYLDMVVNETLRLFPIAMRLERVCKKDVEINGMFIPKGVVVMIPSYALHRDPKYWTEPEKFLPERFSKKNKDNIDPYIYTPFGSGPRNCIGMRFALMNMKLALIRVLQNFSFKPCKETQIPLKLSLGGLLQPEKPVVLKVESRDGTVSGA
Sequence of Alpha-galactosidase (Coffea arabica) (Q42656 whole entry, looked up): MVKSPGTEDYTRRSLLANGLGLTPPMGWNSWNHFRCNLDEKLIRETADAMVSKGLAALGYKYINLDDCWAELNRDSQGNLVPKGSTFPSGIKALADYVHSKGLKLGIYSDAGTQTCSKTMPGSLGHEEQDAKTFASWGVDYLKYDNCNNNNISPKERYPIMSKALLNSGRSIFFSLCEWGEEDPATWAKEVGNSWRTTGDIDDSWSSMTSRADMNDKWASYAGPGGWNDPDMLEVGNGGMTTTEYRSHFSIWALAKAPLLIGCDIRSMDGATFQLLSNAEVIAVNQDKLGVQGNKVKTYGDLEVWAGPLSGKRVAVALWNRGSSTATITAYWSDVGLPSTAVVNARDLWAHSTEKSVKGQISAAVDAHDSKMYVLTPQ
Sequence of DNA dC->dU-editing enzyme APOBEC-3G (Homo sapiens) (Q9HC16 whole entry, looked up): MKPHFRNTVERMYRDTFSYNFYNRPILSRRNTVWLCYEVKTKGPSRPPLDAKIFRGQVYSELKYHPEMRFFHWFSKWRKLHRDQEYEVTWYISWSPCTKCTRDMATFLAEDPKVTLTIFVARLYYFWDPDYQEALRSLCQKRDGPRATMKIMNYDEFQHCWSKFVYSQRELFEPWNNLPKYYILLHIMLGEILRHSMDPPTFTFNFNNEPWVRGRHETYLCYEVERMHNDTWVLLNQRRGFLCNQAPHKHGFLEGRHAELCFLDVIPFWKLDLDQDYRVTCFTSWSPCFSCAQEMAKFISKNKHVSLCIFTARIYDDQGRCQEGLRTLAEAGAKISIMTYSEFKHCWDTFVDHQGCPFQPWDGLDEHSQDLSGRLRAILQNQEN
Sequence of Cytochrome P450 2D6 (Homo sapiens) (P10635 whole entry, looked up): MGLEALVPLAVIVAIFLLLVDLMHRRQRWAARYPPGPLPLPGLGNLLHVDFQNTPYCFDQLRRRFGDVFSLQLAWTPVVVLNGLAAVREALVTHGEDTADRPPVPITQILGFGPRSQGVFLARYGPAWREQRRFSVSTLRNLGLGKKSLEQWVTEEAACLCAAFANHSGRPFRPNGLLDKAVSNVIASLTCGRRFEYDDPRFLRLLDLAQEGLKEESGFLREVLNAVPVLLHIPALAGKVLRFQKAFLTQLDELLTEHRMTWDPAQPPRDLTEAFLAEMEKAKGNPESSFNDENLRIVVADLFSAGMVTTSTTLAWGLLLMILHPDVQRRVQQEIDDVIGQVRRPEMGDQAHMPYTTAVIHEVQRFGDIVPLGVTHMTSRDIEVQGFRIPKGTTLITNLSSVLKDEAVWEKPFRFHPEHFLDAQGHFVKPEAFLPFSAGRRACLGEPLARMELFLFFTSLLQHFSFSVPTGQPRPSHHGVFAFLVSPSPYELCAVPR
Sequence of Cytochrome P450 1A2 (Homo sapiens) (P05177 whole entry, looked up): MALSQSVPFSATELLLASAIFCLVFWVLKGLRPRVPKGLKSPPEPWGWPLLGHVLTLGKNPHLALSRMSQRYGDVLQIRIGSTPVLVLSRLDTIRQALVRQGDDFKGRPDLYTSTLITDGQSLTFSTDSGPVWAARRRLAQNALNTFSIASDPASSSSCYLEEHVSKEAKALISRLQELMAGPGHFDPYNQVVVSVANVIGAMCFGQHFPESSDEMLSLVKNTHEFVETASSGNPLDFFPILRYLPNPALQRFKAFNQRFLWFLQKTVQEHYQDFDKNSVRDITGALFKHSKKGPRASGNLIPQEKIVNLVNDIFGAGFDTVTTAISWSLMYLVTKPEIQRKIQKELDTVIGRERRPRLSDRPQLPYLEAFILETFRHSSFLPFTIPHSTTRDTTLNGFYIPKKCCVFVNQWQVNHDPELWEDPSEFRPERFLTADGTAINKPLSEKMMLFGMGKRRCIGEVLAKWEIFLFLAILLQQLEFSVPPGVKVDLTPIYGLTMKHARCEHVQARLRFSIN
Sequence of Cytochrome P450 2C19 (Homo sapiens) (P33261 whole entry, looked up): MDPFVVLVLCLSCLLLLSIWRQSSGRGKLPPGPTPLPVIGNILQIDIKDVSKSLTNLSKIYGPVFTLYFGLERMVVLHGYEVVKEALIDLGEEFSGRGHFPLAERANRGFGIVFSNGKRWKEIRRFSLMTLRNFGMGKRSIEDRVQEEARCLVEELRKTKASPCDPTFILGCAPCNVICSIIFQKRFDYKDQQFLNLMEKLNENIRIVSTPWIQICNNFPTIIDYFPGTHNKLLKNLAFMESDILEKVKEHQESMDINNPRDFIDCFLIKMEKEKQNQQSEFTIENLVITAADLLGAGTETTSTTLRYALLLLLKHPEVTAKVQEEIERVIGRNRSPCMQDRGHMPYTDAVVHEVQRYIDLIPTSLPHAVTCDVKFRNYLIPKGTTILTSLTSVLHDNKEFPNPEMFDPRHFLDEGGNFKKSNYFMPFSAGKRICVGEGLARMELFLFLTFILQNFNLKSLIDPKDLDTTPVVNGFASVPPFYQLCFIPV
Sequence of 3',5'-cyclic-AMP phosphodiesterase 4B (Homo sapiens) (Q07343 whole entry, looked up): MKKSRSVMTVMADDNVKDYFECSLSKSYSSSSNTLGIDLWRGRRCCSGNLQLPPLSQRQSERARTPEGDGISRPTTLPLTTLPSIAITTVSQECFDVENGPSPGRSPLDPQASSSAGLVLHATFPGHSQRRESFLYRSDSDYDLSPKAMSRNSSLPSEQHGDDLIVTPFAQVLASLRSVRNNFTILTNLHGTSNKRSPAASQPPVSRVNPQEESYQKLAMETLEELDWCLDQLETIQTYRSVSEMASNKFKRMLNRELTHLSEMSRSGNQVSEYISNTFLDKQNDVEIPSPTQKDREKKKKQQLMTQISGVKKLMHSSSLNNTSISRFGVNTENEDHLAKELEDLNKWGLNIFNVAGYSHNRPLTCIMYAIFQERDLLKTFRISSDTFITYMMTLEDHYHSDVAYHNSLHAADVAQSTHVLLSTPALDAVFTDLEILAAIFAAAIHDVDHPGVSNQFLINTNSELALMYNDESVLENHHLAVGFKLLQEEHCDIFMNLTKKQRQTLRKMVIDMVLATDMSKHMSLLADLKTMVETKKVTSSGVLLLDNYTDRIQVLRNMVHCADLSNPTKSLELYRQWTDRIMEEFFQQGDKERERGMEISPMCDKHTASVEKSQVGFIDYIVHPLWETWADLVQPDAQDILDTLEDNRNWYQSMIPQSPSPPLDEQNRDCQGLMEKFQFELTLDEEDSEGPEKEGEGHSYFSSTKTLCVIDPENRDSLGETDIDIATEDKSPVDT
Sequence of Cytochrome P450 2C9 (Homo sapiens) (P11712 whole entry, looked up): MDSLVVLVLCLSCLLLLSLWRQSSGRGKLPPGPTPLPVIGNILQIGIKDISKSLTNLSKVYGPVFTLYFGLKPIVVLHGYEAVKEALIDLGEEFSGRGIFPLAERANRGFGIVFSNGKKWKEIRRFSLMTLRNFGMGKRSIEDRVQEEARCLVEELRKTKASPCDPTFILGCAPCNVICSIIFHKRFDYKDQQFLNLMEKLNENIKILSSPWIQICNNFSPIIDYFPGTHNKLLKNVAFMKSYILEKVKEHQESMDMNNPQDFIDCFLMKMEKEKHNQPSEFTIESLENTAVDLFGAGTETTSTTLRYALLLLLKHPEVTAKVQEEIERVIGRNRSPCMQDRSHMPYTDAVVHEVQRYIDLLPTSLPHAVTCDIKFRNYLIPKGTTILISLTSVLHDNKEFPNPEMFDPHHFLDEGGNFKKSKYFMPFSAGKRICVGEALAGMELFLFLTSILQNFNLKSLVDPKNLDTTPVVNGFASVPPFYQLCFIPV

CCCCCCCCCCCCCCCC(N)=O
inactive: activity change, negative = inhibition [1] 1.8% [at 5.82 µM] | activity change, negative = reduced viability [2] 2.57% [at 5.82 µM] | activity change, negative = inhibition [3] -29.4% [at 5.82 µM]

CC(=O)/C=C/C1C(C)=CCC(C)C1(C)C (stereo not drawn)
inactive: Potency [1] | Potency [2] | Potency [3]

COc1cc(C(=O)O[C@@H]2CC(C)=CC[C@@]3(C)CC[C@](O)(C(C)C)[C@H]23)ccc1O
inactive: Potency [1] | Potency [2] | Potency [3]

CC(C)(N)c1ccc(-c2nc3ccccc3nc2-c2ccccc2)cc1
inactive: Potency [1] | Potency [3] | Potency [5]
active: Potency [2] 19.3 µM | Potency [4] 10 µM
-19.6%: activity change, negative = inhibition [6]

COc1cc2ncn(-c3cc(OCc4ccccc4S(C)(=O)=O)c(C#N)s3)c2cc1OC
active: Potency [2] 27.3 µM
inactive: Potency [1] | Potency [3]

CC(=O)O[C@@H]1/C=C/[C@](C)(O)C[C@@H](C)C/C=C/[C@H]2[C@H](O)C(C)=C(C)[C@H]3[C@H](Cc4ccccc4)NC(=O)[C@@]123
active: Potency [2] 2 µM
inactive: Potency [1] | Potency [3]

CC(C)=CC[C@@H](O)C1=CC(=O)c2c(O)ccc(O)c2C1=O
inactive: Potency [1] | Potency [2] | Potency [3] | Potency [5] | Potency [6]

COc1cccc2c1cc([N+](=O)[O-])c1c(C(=O)O)cc3c(c12)OCO3
inactive: Potency [8] > 46 µM | outcome [9] | Potency [10] | Potency [11] | Potency [12] | Potency [13] | Potency [14] | Potency [15] | outcome [16] | Potency [17] | Potency [1] | Potency [2] | Potency [3] | Potency [18] | Potency [19]
active: Potency [7] 31.6 µM

Cc1cccc(-c2[nH]c(C(C)(C)C)nc2-c2ccc3c(c2)OCO3)n1
active: Potency [1] 10.9 µM | Potency [2] 7.69 µM | Potency [3] 7.69 µM | Potency [5] 17.8 µM

C[C@@H](NCc1cc2ccccc2[nH]1)c1cccc2ccccc12
inactive: Potency [1] | Potency [2] | Potency [3]
active: Potency [5] 31.6 µM

COCCCCC(=NOCCN)c1ccc(C(F)(F)F)cc1
active: Potency [2] 1.93 µM | Potency [22] 38.5 µM
inactive: outcome [20] | outcome [21] | Potency [1]

CN(C)Cc1cccc(N=C(c2ccccc2)c2c(O)[nH]c3cc(C(=O)N(C)C)ccc23)c1
inactive: Potency [1] | Potency [3] | Potency [5]
active: Potency [2] 13.7 µM

CC#CCn1c(N2CCC[C@@H](N)C2)nc2c1c(=O)n(Cc1nc(C)c3ccccc3n1)c(=O)n2C
inactive: Potency [1] | Potency [2] | Potency [3] | Potency [23] | outcome [24] | Potency [25] | outcome [26] | Potency [5]
-18.4% and -12.2%: activity change, negative = inhibition [6]

Source: PubChem BioAssay (NCATS)
